Methyltransferases = Primary Screen for Target Class Profiling of Small Molecule Inhibitors of Methyltransferases. purified enzyme, MTase-Glo SAH luminescence; active compounds read low. calls only at 40 µM. 25,000 tested, 3.9% active; call rule not given here
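Each enzyme was reacted with SAM and its substrate, with compounds tested once at 40 uM; SAH formed was read by MTase-Glo luminescence.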
* hit, by the source's call; i = inactive; + = active, no number; ! = not active in a repeat. This is one part of a sample in which hits are shown more often than they occur. % is scaled to controls: 0 for no effect and ±100 for the full control effect.

SMILES	Methyltransferases
CNC(=O)c1ccccc1Nc1nc(Nc2ccc3c(c2OC)CCCC(N2CCN(CCO)CC2)C3)ncc1Cl (stereo not drawn)	+
COc1cccc(CNC(=O)N2Cc3c(sc4c3CCCC4)-n3cccc3C2c2cccc(OC)c2)c1 (stereo not drawn)	i
CCOC(=O)c1cc2n(n1)CC(C)(C(=O)NC1CCCCCC1)N(Cc1ccc3c(c1)OCO3)C2=O (stereo not drawn)	i
CC1(C(=O)NC2CCCCCC2)Cn2c(ccc2-c2ccccc2)C(=O)N1Cc1ccccc1Cl (stereo not drawn)	i
CCOC(=O)c1cc2n(n1)CC(C)(C(=O)NCc1ccc(Cl)cc1)N(Cc1ccc(C)o1)C2=O (stereo not drawn)	i
CC1(C)CCCC2(C)C(C(=O)O)=CCC12 (stereo not drawn)	i
O=Nc1ccc2oc(=O)ccc2c1	+
Cc1cc2[nH]c(=O)[nH]c2cc1S(=O)(=O)NC1CCCCC1	i
CCCN1C(=O)c2c(C(=O)NCc3ccc(F)cc3)ncn2CC1(C)C(=O)NCCC(C)C (stereo not drawn)	i
COc1cccc(N2CCN(C(=O)c3ccc4c(=O)nc5c(-c6cccc(F)c6)n[nH]n5c4c3)CC2)c1	i
O=C1c2cc3sccc3n2CC(C(=O)NC2CCCCCC2)(c2ccccc2)N1Cc1ccccc1 (stereo not drawn)	i
CCOc1ccccc1CN1C(=O)c2nc3ccccc3n2CC1(C)C(=O)NC1CCCCC1C (stereo not drawn)	i
Nc1ncnc2c1ncn2[C@@H]1O[C@H](COP(=O)(O)CP(=O)(O)OP(=O)(O)O)[C@@H](O)[C@H]1O	i
Cc1ccc(C2c3cccn3-c3sc4c(c3CN2C(=O)Nc2ccc(F)cc2)CCCC4)cc1 (stereo not drawn)	i
COc1ccc(OC)c2c1cc1n2CC(C)(C(=O)NC2CCCC2)N(Cc2ccc(C)cc2)C1=O (stereo not drawn)	i
C=CC(=O)N1CCN(C(=O)CNc2cc(-c3ccccc3Cl)c(Cl)cc2OC)CC1	i
C[C@@H]1O[C@@H](OC[C@H]2O[C@@H](OCc3ccccc3)[C@H](O)[C@@H](O)[C@@H]2O)[C@H](O)[C@H](O)[C@H]1O	+
CCn1c(=O)n(CC)c2cc(S(=O)(=O)Nc3ccc(F)cc3)ccc21	i
O=C(CCn1ccc2cc(S(=O)(=O)N3CCCC3)ccc21)NCCC1=CCCCC1	i
Cc1ccc(C)c(N2CCN(S(=O)(=O)c3cc4[nH]c(=O)[nH]c4cc3Cl)CC2)c1	i
CCCOc1ccc(CN2C(=O)c3cc4oc(C)cc4n3CC2(C)C(=O)NC2CCCCCC2)cc1 (stereo not drawn)	i
CCN1CCC[C@@H]1CNC(=O)c1ccc2c(c1)NC(=O)/C(=C/c1ccccc1F)S2	+
CCCSCCCN1C(=O)c2nc3ccccc3n2CC1(C)C(=O)NC1CCCCC1 (stereo not drawn)	i
CCCn1c(=O)c2ccc(C(=O)NC3CCCCC3)cc2n2c(=O)n(Cc3cccc(F)c3)nc12	i
Cn1c(=O)n(C)c2cc(S(=O)(=O)NCc3ccccc3)c(Cl)cc21	i
SMILES	Methyltransferases
CCOC(=O)c1cc2n(n1)CC(C)(C(=O)NC1CCCCC1)N(Cc1cccc(C)c1)C2=O (stereo not drawn)	i
CC#C[C@@H](CC(=O)O)c1ccc(OCc2cccc(-c3ccc(C(F)(F)F)cc3)c2)cc1	+
CCC1CCCCN1CCCNC(=O)CCn1ccc2cc(S(=O)(=O)N3CCCCC3)ccc21 (stereo not drawn)	i
Cc1ccc(CNC(=O)c2ccc3c(=O)[nH]c4c(C(=O)NCC5CCCO5)sc(=S)n4c3c2)cc1 (stereo not drawn)	i
CCOc1cccc(NC(=O)c2ccc(N3CCCC3)c(C(F)(F)F)c2)c1	i
Cc1ccc(CNC(=O)c2ccc3c(=O)[nH]c4c(C(=O)NC(C)C)sc(=S)n4c3c2)cc1	+
C=C[C@H]1[C@H](O[C@@H]2O[C@H](CO)[C@@H](O)[C@H](O)[C@H]2O)OC=C(C(=O)OC)[C@H]1CC(=O)O	i
CC(C)n1nc(CNC(=O)Cc2ccc(F)cc2)c2ccccc21	i
O=C(COCC(=O)N1CCN(C(c2ccccc2)c2ccccc2)CC1)Nc1ccc(Cl)cc1C(=O)O	+
Cc1ccc(CN2C(=O)c3cc(-c4ccco4)nn3CC2(C)C(=O)NC2CCCCC2)cc1 (stereo not drawn)	i
CCC(C)NC(=O)Cn1nc2n(CC(C)C)c(=O)c3ccc(C(=O)NC4CCCCC4)cc3n2c1=O (stereo not drawn)	i
COC(=O)C1(C)CCC2(C(=O)O)CCC3(C)C(=CCC4C5(C)CC(O)C(OC6OCC(O)C(O)C6O)C(C)(CO)C5CCC43C)C2C1 (stereo not drawn)	i
Nc1nnc(-c2cccc(Cl)c2Cl)c(N)n1	i
COc1c(-c2ccc(O)cc2)cc(OC)c2c1oc1cc(O)c(OC3OC(CO)C(O)C3O)cc12 (stereo not drawn)	i
CC(C)OCCCn1c(=O)c2ccccc2n2c(=O)n(Cc3ccccc3F)nc12	i
C=C(C(=O)O)[C@@H]1CC[C@@]2(C)CC[C@H](O)[C@@]2(C(C)=O)C1	+
COc1ccc2nc3n[nH]c(C)c3c(NCCOCCO)c2c1	+
CC(=O)N1CCN(NC(=O)c2ccc(F)cc2)CC1	i
CC1=C(CCC(C)O[C@@H]2O[C@H](CO)[C@@H](O)[C@H](O)[C@H]2O)C(C)(C)CCC1=O (stereo partly drawn)	+
Cc1ccc(CNC(=O)c2cc3n(n2)CC(C)(C(=O)NC2CCCC2)N(C)C3=O)cc1 (stereo not drawn)	i
CCOC(=O)c1cc2n(n1)CC(C)(C(=O)NC1CCCCC1)N(c1ccccc1C)C2=O (stereo not drawn)	i
CCN1c2cc(C(=O)Nc3cccc(F)c3)ccc2C(=O)N2CCCC21 (stereo not drawn)	i
Cc1ccc(N2C(=O)CSc3c(c4ccccc4n3C)C2C(=O)NCc2ccccc2)cc1Cl (stereo not drawn)	i
Cc1ccc(CNC(=O)c2ccc3c(=O)nc4c(-c5ccc(Cl)cc5)n[nH]n4c3c2)cc1	i
CC(C)c1ccc(NS(=O)(=O)c2ccc3c(c2)n(C)c(=O)n3C)cc1	i
SMILES	Methyltransferases
CCN1CCN(Cc2ccc(NC(=O)Nc3ccc(Oc4cc(NC)ncn4)cc3)cc2C(F)(F)F)CC1	+
CC(C)CCNC(=O)C1(C)Cn2nc(C(=O)N3CCN(c4ccccc4F)CC3)cc2C(=O)N1C (stereo not drawn)	i
COc1ccc(C(=O)Cn2nc3n(CC(C)C)c(=O)c4ccc(C(=O)NC(C)C)cc4n3c2=O)cc1	i
NS(=O)(=O)c1ccc(C(=O)NC(Cc2ccncc2)C2CC(O)C2)cc1 (stereo not drawn)	i
CCC(C)NC(=O)c1ccc2c(=O)n(C(C)C)c3nn(CC(=O)NC4CCCC4)c(=O)n3c2c1 (stereo not drawn)	i
O=C(CSc1nnc2n(Cc3ccccc3)c(=O)c3ccccc3n12)Nc1ccc(F)cc1	i
CC1(C(=O)NCc2ccc(F)cc2)Cn2cnc(C(=O)NCCCc3ccccc3)c2C(=O)N1C1CC1 (stereo not drawn)	i
CC(=O)O[C@H]1[C@H](O)C[C@@]2(C)C(CC[C@]3(C)C2CC=C2C4CC(C)(C)CC[C@]4(C(=O)O)CC[C@]23C)C1(C)C (stereo partly drawn)	i
COc1ccccc1CNC(=O)C1(C)Cn2nc(-c3ccccc3)cc2C(=O)N1Cc1ccc(F)cc1 (stereo not drawn)	i
Cc1nc([C@](C)(O)CO)sc1-c1cnc(N)c(O[C@H](C)c2cc(F)ccc2-n2nccn2)c1	+
COc1cc(/C=C(\C#N)C(=O)c2ccc(O)c(O)c2)cc(I)c1O	+
